Measurements: PubChem BioAssay (EPA / NIEHS)
“And” between values parts separate entries of the source, which are not always exact repeats. Equal values may be shown once. Records with an inconclusive call do not appear. Where a structure was tested more than once in an assay, its records may differ in their call. The source made the active and inactive calls. The calls were made as follows, unless noted: active = hit-call score of the fitted dose curve at least 0.9, where 1 is the maximum; inactive = score below 0.9.

Columns and labels:
[1] = ATG_TAL_CIS: Attagene CIS-FACTORIAL HepG2 Assay for human TAL Basal Promoter (AID 2282966); conditions: HepG2 Attagene cis-factorial TAL promoter reporter; actives raise or lower the signal;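 also: background control endpoint measuring basal TAL promoter reporter mRNA not a specific factor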
Procedure, shortened: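 Basal-promoter background-control endpoint from a multiplexed HepG2 reporter panel. Cells were exposed 24 h, then reporter mRNA was read by RT-PCR/CE fluorescence and fitted in both directions relative to DMSO.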

[2] = ATG_TGFb_CIS: Attagene CIS-FACTORIAL HepG2 Assay for human Transforming Growth Factor (TGF) (AID 2282967); conditions: HepG2 Attagene CIS TGFb reporter, mRNA transcription; actives raise or lower the signal
Procedure, shortened: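 Liver HepG2 line, cis-factorial reporter panel, 24 h dosing. Quantitation: RT-PCR products labeled with 6-FAM, cut with HpaI, resolved by capillary electrophoresis; DMSO-referenced bidirectional analysis.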

[3] = ATG_VDRE_CIS: Attagene CIS-FACTORIAL HepG2 Assay for human Vitamin D Receptor Element (VDRE) (AID 2282968); conditions: HepG2 VDRE cis-reporter transcription, actives raise or lower the signal
Procedure, shortened: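 Compounds were applied for 24 h to HepG2 cells transfected with promoter-regulated reporter units. Total RNA was reverse-transcribed, and reporter amplicons were fluorescently labelled and sized by capillary electrophoresis.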

[4] = molecular target: Nuclear receptor subfamily 1 group I member 3 (Homo sapiens) (UniProt Q14994); experiment: ATG_CAR_TRANS: Attagene TRANS-FACTORIAL HepG2 Assay for human Constitutive Androstane Receptor (CAR) (AID 2282969; active = hit-call score of the fitted dose curve at least 0.9, where 1 is the maximum;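 also: activators raise reporter mRNA above DMSO so AC50 marks induction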); conditions: HepG2 Attagene TRANS-FACTORIAL CAR reporter
Sequence of Nuclear receptor subfamily 1 group I member 3 (Homo sapiens) (Q14994 whole entry, looked up, the tested form may be a part): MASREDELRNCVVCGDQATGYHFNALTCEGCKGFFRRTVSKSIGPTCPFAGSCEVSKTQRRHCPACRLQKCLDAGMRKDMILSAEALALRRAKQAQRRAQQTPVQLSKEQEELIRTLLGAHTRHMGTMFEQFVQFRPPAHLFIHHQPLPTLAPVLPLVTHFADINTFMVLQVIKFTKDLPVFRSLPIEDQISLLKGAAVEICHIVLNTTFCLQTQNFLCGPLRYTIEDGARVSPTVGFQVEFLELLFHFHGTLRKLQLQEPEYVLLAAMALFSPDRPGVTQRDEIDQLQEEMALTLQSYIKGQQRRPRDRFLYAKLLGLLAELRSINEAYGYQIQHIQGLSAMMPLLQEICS
Procedure, shortened: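 Transiently transfected HepG2, multiplex TRANS reporters (CAR-Gal4 chimera driving GAL4-UAS reporter). 24 h dosing. Readout: reporter transcript by RT-PCR + capillary electrophoresis, fluorescence intensity; positive direction vs DMSO.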

[5] = molecular target: Estrogen receptor (Homo sapiens) (UniProt P03372); experiment: ATG_ERa_TRANS: Attagene TRANS-FACTORIAL HepG2 Assay for human Estrogen Receptor alpha (ERa) (AID 2282970; active = hit-call score of the fitted dose curve at least 0.9, where 1 is the maximum); conditions: HepG2 Attagene TRANS ERa GAL4 reporter, mRNA
Sequence of Estrogen receptor (Homo sapiens) (P03372 whole entry, looked up, the tested form may be a part): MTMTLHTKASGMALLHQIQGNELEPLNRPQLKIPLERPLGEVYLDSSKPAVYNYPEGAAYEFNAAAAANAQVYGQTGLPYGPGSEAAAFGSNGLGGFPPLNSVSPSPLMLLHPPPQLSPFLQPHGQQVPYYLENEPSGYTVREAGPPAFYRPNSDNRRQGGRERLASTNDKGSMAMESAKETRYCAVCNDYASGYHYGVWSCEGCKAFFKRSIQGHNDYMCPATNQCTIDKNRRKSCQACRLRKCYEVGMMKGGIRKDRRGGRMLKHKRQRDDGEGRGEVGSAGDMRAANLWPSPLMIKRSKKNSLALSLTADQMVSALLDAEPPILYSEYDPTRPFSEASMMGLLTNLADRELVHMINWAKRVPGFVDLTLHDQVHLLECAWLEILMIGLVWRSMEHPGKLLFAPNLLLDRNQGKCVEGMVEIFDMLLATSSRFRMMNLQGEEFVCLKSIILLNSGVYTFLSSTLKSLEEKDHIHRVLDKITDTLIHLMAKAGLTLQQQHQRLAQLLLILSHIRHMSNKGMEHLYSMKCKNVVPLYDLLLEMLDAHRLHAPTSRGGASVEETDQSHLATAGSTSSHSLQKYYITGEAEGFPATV
Procedure, shortened: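 Gal4-fusion ERa transactivation, measured as reporter transcript level in transiently transfected HepG2 cells. Exposure 24 h; RT-PCR plus capillary electrophoresis with fluorescence detection.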

[6] = molecular target: Steroid hormone receptor ERR1 (Homo sapiens) (UniProt P11474); experiment: ATG_ERRa_TRANS: Attagene TRANS-FACTORIAL HepG2 Assay for human Estrogen-Related Receptor alpha (ERRa) (AID 2282971; active = hit-call score of the fitted dose curve at least 0.9, where 1 is the maximum); conditions: HepG2 Attagene TRANS reporter, ERRa transactivation
Sequence of Steroid hormone receptor ERR1 (Homo sapiens) (P11474 whole entry, looked up, the tested form may be a part): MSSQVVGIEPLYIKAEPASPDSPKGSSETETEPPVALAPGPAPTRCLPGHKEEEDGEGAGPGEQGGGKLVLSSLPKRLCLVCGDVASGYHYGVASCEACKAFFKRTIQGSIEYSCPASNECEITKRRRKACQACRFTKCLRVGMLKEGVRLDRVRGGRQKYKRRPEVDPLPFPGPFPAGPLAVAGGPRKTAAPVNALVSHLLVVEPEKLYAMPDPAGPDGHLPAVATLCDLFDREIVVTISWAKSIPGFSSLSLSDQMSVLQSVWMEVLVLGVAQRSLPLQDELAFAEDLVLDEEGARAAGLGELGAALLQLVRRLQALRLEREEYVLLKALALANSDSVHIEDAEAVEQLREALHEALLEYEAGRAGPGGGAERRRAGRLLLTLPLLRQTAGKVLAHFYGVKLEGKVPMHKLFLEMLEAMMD
Procedure, shortened: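 HepG2 cells transiently transfected with GAL4-UAS reporter units and chimeric NR-Gal4 constructs; after 24 hour compound incubation, reporter mRNA quantified by RT-PCR, fluorescent labelling and capillary electrophoresis, gain of signal versus DMSO.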

[7] = molecular target: X-box-binding protein 1 (Homo sapiens) (UniProt P17861); experiment: ATG_Xbp1_CIS: Attagene CIS-FACTORIAL HepG2 Assay for human X-box Binding Protein 1 (XBP1) (AID 2282972); conditions: HepG2 XBP1 cis-element reporter, Attagene multiplex; actives raise or lower the signal
Sequence of X-box-binding protein 1 (Homo sapiens) (P17861 whole entry, looked up): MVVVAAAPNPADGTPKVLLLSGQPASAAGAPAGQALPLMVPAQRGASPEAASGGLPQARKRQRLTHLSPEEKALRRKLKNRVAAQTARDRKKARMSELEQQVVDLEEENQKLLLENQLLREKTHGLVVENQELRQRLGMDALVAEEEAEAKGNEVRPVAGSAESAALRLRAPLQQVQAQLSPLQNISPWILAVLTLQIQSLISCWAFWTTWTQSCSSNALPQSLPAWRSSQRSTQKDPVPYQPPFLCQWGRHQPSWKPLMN
Procedure, shortened: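 Human hepatoma HepG2, cis-element reporter system, 24 h treatment; mRNA quantified by RT-PCR/CE fluorescence; fit relative to DMSO.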

[8] = molecular target: Androgen receptor (Homo sapiens) (UniProt P10275); experiment: ATG_AR_TRANS: Attagene TRANS-FACTORIAL HepG2 Assay for human Androgen Receptor (AR) (AID 2282973; active = hit-call score of the fitted dose curve at least 0.9, where 1 is the maximum); conditions: HepG2 Attagene TRANS-FACTORIAL AR reporter transcription
Sequence of Androgen receptor (Homo sapiens) (P10275 whole entry, looked up, the tested form may be a part): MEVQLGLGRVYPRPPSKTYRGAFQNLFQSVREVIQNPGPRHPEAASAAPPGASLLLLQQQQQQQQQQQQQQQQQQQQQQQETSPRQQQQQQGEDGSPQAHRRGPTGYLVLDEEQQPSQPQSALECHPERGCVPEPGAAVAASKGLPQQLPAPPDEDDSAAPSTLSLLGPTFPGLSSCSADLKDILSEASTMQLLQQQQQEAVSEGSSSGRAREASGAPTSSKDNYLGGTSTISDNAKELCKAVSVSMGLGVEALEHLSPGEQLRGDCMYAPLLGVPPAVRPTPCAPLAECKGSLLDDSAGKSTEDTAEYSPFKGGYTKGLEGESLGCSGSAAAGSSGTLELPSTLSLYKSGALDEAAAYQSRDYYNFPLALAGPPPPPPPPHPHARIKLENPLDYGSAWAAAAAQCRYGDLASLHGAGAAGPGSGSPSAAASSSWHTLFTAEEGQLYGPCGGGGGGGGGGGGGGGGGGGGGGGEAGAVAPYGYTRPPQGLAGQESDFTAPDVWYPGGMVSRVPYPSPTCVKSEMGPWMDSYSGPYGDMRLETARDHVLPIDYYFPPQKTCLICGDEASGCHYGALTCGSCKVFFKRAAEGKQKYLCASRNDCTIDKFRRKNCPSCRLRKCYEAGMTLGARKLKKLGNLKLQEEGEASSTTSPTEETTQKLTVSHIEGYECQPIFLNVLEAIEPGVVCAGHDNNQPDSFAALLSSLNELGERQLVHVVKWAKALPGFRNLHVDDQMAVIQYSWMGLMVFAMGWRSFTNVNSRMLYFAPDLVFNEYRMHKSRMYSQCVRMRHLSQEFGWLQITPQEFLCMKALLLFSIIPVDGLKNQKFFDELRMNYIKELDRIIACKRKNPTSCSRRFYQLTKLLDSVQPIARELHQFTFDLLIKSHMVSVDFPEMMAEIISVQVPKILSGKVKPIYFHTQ
Procedure, shortened: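 HepG2 cells transiently transfected with AR-Gal4 chimera and GAL4-UAS reporter units; chemical exposure 24 h. Reporter mRNA quantified by RT-PCR with fluorescent labelling and capillary electrophoresis; gain-of-signal fitted against DMSO.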

[9] = ATG_M_19_TRANS: Attagene TRANS-FACTORIAL HepG2 Assay for M19 Transcription Factor (Internal Marker) (AID 2282974; active = hit-call score of the fitted dose curve at least 0.9, where 1 is the maximum); conditions: HepG2 Attagene TRANS-FACTORIAL M19 internal marker reporter
Procedure, shortened: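 Cells: human HepG2, transiently transfected with multiplexed reporter transcription units. Exposure: 24 h. Detection: RT-PCR of reporter mRNA with capillary electrophoresis. Analysis: gain-of-signal vs DMSO.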

[10] = ATG_GAL4_TRANS: Attagene TRANS-FACTORIAL HepG2 Assay for GAL4 (Internal Marker) (AID 2282976; active = hit-call score of the fitted dose curve at least 0.9, where 1 is the maximum); conditions: HepG2 Attagene TRANS GAL4 internal marker reporter
Procedure, shortened: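 Background-control readout: GAL4-UAS reporter transcript in transiently transfected HepG2 cells after 24 h compound exposure. Measured by RT-PCR, 6-FAM primer extension, HpaI digest and capillary electrophoresis; gain-of-signal fit versus DMSO.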

Row | Compound | outcome [1] | AC50 [2] | outcome [2] | AC50 [3] | outcome [3] | outcome [4] | AC50 [5] | outcome [5] | outcome [6] | outcome [7] | outcome [8] | outcome [9] | outcome [10] | AC50 [7]
1 | COC(=O)C(F)(F)C(F)(F)OC(F)(C(F)(F)F)C(F)(F)OC(F)=C(F)F (configuration not stated) | inactive | 87.4 µM (active) | inactive | 18.3 µM (active) | inactive | inactive | 30.3 µM (active) and 13.7 µM (active) | inactive | inactive | inactive | inactive | inactive | inactive | 
2 | Nc1ccc2ccccc2c1 | inactive |  | inactive |  | inactive | inactive |  | inactive | inactive | inactive |  | inactive |  | 
3 | CCCCC(CC)COP(=O)(Oc1ccccc1)Oc1ccccc1 (configuration not stated) | inactive |  | inactive | 0.866 µM (active) |  | inactive | 1.16 µM (active) |  |  |  | inactive | inactive |  | 100 µM (active)
4 | O=C(O)C(F)(F)C(F)(F)C(=O)O | inactive |  | inactive |  | inactive | inactive |  | inactive |  | inactive |  | inactive |  | 
5 | CCOc1ccc(C(C)(C)COCc2cccc(Oc3ccccc3)c2)cc1 | inactive |  | inactive | 5.77 µM (active) |  | inactive |  | inactive |  | inactive |  | inactive |  | 
6 | O=C(O)C(F)(F)OC(F)(F)C(F)(F)OC(F)(F)F | inactive |  | inactive |  | inactive | inactive |  | inactive | inactive | inactive | inactive | inactive | inactive | 
7 | CNC(=O)Oc1ccc(N(C)C)c(C)c1 | inactive |  | inactive |  | inactive | inactive |  | inactive |  | inactive |  | inactive |  | 
8 | CC(C)(C)c1ccccc1OP(=O)(Oc1ccccc1)Oc1ccccc1 | inactive |  | inactive |  | inactive | inactive | 5.03 µM (active) |  | inactive | inactive |  | inactive | inactive | 
9 | CCCCN(CC)C(=O)SCCC | inactive |  | inactive |  | inactive | inactive | 100 µM (active) |  |  | inactive | inactive | inactive |  | 
10 | N#Cc1cc([N+](=O)[O-])ccc1N | inactive |  | inactive |  | inactive | inactive |  | inactive | inactive | inactive |  |  |  | 
11 | CCCCOCCOP(=O)(OCCOCCCC)OCCOCCCC | inactive |  | inactive |  | inactive | inactive |  | inactive |  | inactive |  |  |  | 
12 | CC(=O)c1ccc(-c2ccccc2)cc1 | inactive |  | inactive | 32 µM (active) |  | inactive | 6.19 µM (active) |  |  | inactive | inactive |  |  | 
13 | c1ccc2c(c1)sc1ccccc12 | inactive |  | inactive |  | inactive | inactive | 63.7 µM (active) |  | inactive | inactive |  | inactive |  | 
14 | Nc1cc2c3c(c1)C(c1ccccc1)=N[C@@H](NC(=O)c1cccnc1)C(=O)N3CC2 | inactive |  | inactive | 38.4 µM (active) |  | inactive |  | inactive |  |  |  |  |  | 92.1 µM (active)
15 | CCCN(CCC)c1c([N+](=O)[O-])cc(C(C)C)cc1[N+](=O)[O-] | inactive |  | inactive |  | inactive | inactive |  | inactive |  | inactive |  | inactive |  | 
16 | CCCCCCCc1ccc(O)cc1 | inactive |  | inactive |  | inactive | inactive |  |  |  | inactive | inactive | inactive |  | 
17 | FC(F)(F)c1ccc(Cl)cc1 | inactive |  | inactive |  | inactive | inactive |  |  |  | inactive |  |  |  | 
18 | CC(Cc1ccc(OCC(=O)O)cc1)NCC(O)c1csc(C(F)(F)F)n1 (configuration not stated) | inactive |  | inactive |  | inactive | inactive |  |  |  | inactive |  | inactive |  | 
19 | Cc1cc(C)c(C(=O)P(=O)(c2ccccc2)c2ccccc2)c(C)c1 | inactive |  | inactive | 0.54 µM (active) |  |  | 25.5 µM (active) |  |  |  |  |  |  | 53.4 µM (active)
20 | O=C(O)C(F)(F)OC(F)(F)C(F)(F)OC(F)(F)C(=O)O | inactive |  | inactive |  | inactive |  |  | inactive | inactive | inactive | inactive |  |  | 
21 | O=C(CBr)OCc1ccccc1 | inactive |  | inactive |  | inactive | inactive |  | inactive |  | inactive |  | inactive | inactive | 
22 | COCCOCCO | inactive |  | inactive |  | inactive | inactive |  |  | inactive | inactive |  |  |  | 
23 | CCOP(=S)(OCC)SCSc1ccc(Cl)cc1 | inactive |  | inactive | 5.83 µM (active) |  | inactive | 3.48 µM (active) |  |  | inactive |  | inactive |  | 
24 | O=P1(N(CCCl)CCCl)NCCCO1 (configuration not stated) | inactive |  | inactive |  | inactive |  | 17 µM (active) |  | inactive | inactive |  |  | inactive | 
25 | CCNc1nc(Cl)nc(NC(C)(C)C)n1 | inactive |  | inactive |  | inactive |  | 1.54 µM (active) |  |  | inactive | inactive |  |  | 
26 | O=S(=O)(c1ccc(O)cc1)c1ccc(O)cc1 | inactive |  | inactive |  | inactive |  | 1.06 µM (active) |  |  | inactive |  |  |  | 
